D2 ag-1: Beta-Arrestin HTS for Positive Allosteric Modulators of the Human D2 Dopamine Receptor: Agonists. DiscoveRx PathHunter D2 beta-arrestin, luminescence, 90 min; 100% = 57 uM dopamine signal. activation, % (no concentration beside the values). hit rate 0.084% among 360,000; in the data active means activation above about 40%; inconclusive means between about 15% and that limit
Target sequence (P14416 whole entry, looked up): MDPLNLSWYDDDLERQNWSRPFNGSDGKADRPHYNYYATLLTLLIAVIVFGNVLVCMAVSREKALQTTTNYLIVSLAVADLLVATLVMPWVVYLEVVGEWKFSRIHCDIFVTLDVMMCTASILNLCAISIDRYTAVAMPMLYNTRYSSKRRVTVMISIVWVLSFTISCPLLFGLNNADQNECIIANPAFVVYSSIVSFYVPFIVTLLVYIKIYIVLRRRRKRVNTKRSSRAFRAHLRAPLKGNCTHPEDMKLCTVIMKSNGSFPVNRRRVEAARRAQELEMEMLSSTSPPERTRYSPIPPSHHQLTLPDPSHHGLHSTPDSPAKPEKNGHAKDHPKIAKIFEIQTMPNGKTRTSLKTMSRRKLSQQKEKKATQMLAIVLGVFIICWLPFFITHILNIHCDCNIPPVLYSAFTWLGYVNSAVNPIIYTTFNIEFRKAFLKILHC
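Agonist mode: compounds alone added to overnight-plated D2 PathHunter cells for 90 min at 37 C, with 57 uM final dopamine (EC100) defining full response. Beta-arrestin recruitment detected by chemiluminescent reagent, read after 1 h at ambient temperature.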
D2 PAM-1: HTS Assay for Positive Allosteric Modulators of the Human D2 Dopamine Receptor: Primary Screen for Potentiators; D(2) dopamine receptor (Homo sapiens), P14416; HEK293 T-REx D2, calcium flux, EC20 dopamine potentiation; potentiation, % at 10 µM; hit rate 0.34% among 340,000; AID 485347, 2010;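 active means potentiation over 3 SD above the plate norm, cut at about 30% in these data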
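Potentiation of an EC20 dopamine calcium response is measured in a force-coupled, tetracycline-inducible Hek293 Trex D2 line. Compound-only kinetic reads over 180 s flag agonists before dopamine addition.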
D2 ag-2: HTS Assay for Allosteric Agonists of the Human D2 Dopamine Receptor: Primary Screen for Agonists | activation, % at 2 µM | HEK293 T-REx D2 cells, calcium flux agonist mode | hit rate 0.53% among 340,000;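 active means activation over 3 SD above normal in the single-dose calcium agonist read, cut at about 30% in these data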
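Calcium-flux readout, 1 cycle/sec over 180 s following compound pin transfer, in inducible HEK293 Trex D2 cells (force-coupled); dopamine controls included. Positive calcium responses during this window marked compounds as potential agonists.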
D2 PAM-2: Beta-Arrestin HTS for Positive Allosteric Modulators of the Human D2 Dopamine Receptor: Potentiators; potentiation, % (concentration not given with the values); hit rate 0.23% among 360,000; D(2) dopamine receptor (Homo sapiens), P14416; DiscoveRx D2 beta-arrestin cells, luminescence, 90 min; 100% = 57 uM dopamine signal; in the data active means potentiation above about 50%; inconclusive means mostly about 30% to 49%
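D2 cells co-treated with compound plus 50 nM dopamine (EC20) for 90 min at 37 deg C to detect potentiation. Beta-arrestin recruitment was read as enzyme-fragment luminescence after 1 h at ambient temperature. Full response was set by 57 uM dopamine.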
D2 antagonist: HTS Assay for Allosteric Antagonists of the Human D2 Dopamine Receptor: Primary Screen for Antagonists; D(2) dopamine receptor (Homo sapiens), P14416; HEK293 TREx D2 cells, calcium flux, dopamine EC80; inhibition, % at 10 µM; hit rate 2% among 340,000; AID 485344, 2010; in the data active means inhibition above about 30%; inactive means below that, where a call was filed
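HEK293 T-REx D2 cells, tet-induced, calcium dye no-wash. Cpd pintool add, 180 s kinetic, then EC80 DA, 180 s kinetic. Ca flux read.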
Numbers stand for hits; i = inactive; ? = inconclusive; nt = no result shown. The list is not random: actives were taken first. Their share in the collection is about 2.4%.

SMILES | D2 ag-1 | D2 PAM-1 | D2 ag-2 | D2 PAM-2 | D2 antagonist
Cc1onc(-c2ccccc2)c1C(=O)OCCOc1ccccc1F | i | i | i | i | 37.6
Cc1cccc(C(=O)NCC(c2ccco2)S(=O)(=O)c2cccs2)c1 (stereo unspecified) | nt | i | i | nt | nt
COc1cccc(C(=O)C2CCCN(Cc3cccn3-c3cccnc3)C2)c1 (stereo unspecified) | i | i | i | i | i
COC(=O)c1[nH]c2ccccc2c1NC(=O)C(C)N1CCOCC1 (stereo unspecified) | i | i | nt | i | nt
O=C(CC1SC(N2CCOCC2)=NC1=O)Nc1ccc(F)cc1 (stereo unspecified) | i | nt | nt | i | nt
NC(=O)C1(N2CCCCC2)CCN(Cc2ccc(Br)cc2)CC1 | i | i | i | i | 36.8
CCc1cc2c(SCC(=O)c3cccs3)ncnc2s1 | i | i | i | i | 34
CCCN(CC(=O)Nc1ccccc1C)C(=O)CCCc1c[nH]c2ccccc12 | i | i | i | i | i
CN(CC(=O)NCCc1ccc(F)cc1)Cc1cccc(Cl)c1 | i | i | i | i | i
CCOc1ccccc1C(=O)NC1CC2CCCC(C1)N2Cc1ccc(C)cc1 (stereo unspecified) | i | i | i | i | 84
O=C(Nc1ccc(C(=O)OCc2cc(=O)n3nc(C4CC4)sc3n2)cc1)c1ccccc1 | nt | i | i | nt | nt
Cc1nc2scc(C)n2c(=O)c1S(=O)(=O)NCC1CCN(Cc2ccc(F)cc2)CC1 | i | i | i | i | 34.2
NC(=S)N=Nc1c(O)n(Cc2ccc(F)cc2)c2ccccc12 | i | i | i | i | i
COc1ccc2ccccc2c1CNC(C)CCc1ccccc1 (stereo unspecified) | i | i | i | i | 30.1
Cc1ccccc1NC(=O)CC1SC(=Nc2ccc(O)cc2)NC1=O (stereo unspecified) | i | i | i | i | i
COC(=O)c1ccc(CN2CCC(CO)(CCOc3ccccc3)CC2)cc1 | i | i | nt | i | nt
COc1ccccc1N1CCN(C2CCCN(S(=O)(=O)c3cccc(Cl)c3)C2)CC1 (stereo unspecified) | i | i | i | i | 53
Cn1c(SCC(=O)N2CCOCC2)ncc(C(=O)Nc2ccccc2)c1=O | nt | nt | i | nt | nt
COc1ccccc1CN1CCN(Cc2nc(-c3ccc(C)cc3)oc2C)CC1 | i | i | i | i | i
OCC1(Cc2ccccc2)CCN(C2CCN(c3ccccc3F)CC2)CC1 | i | i | i | i | 47.2
Nc1ccc2c(c1)C(=O)CCC2 | i | nt | nt | i | nt
CCCNC(=O)C1(C)CCCN(CC(=O)c2ccc3c(c2)OCCO3)C1 (stereo unspecified) | i | nt | nt | i | nt
CC1(C)CC(n2c(NCCO)nc3c(c2=O)C2(CCCC2)Cc2ccccc2-3)CCO1 (stereo unspecified) | i | 34 | i | i | i
CSc1nsc(SCC(=O)Nc2ccc(C(N)=O)cc2)n1 | i | nt | i | i | 37.4
COc1ccc(OCC(O)CNC(=O)Nc2cc(C)cc(C)c2)cc1 (stereo unspecified) | i | i | i | i | 30
COc1cc2c(cc1OC)CN(C(=O)CSc1ccc(F)cc1)CC2 | i | i | i | i | 61
Cc1ccc(-n2nc3c([n+]2[O-])CCc2nonc2-3)cc1 | i | i | i | i | 52.9
